The list is not random: actives were taken first. Their share in the collection is about 0.79%.
LANA-H2B inh = blocks KSHV LANA binding to histone H2A/H2B | cell-free LANA-H2A/H2B peptide, fluorescence polarization | inhibition, % (no concentration beside the values) | Q9QR71 | actives 0.6% (n = 320,000); in the data active = inhibition mostly above about 10%, no sharp cut-off; inactive = mostly below about 6.7%
hiPSC survival = hiPSC single-cell survival enhancement; survival enhancement, % at 20 µM; actives 0.044% (n = 360,000); AID 602274; ATPlite luminescence; 100% = ROCK inhibitor wells, 0% = DMSO; in the data active = survival enhancement above about 18%;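 also: cells exposed to compounds for 16 hours before the ATP read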
HDAC3 inh = blocks human histone deacetylase 3. inhibition, % at 8.3 µM. recombinant HDAC3, fluorogenic peptide/trypsin coupled, fluorescence. O15379. actives 0.15% (n = 320,000); in the data active = inhibition above about 26%, passing the limit was not always enough
Target sequence (O15379 whole entry, looked up): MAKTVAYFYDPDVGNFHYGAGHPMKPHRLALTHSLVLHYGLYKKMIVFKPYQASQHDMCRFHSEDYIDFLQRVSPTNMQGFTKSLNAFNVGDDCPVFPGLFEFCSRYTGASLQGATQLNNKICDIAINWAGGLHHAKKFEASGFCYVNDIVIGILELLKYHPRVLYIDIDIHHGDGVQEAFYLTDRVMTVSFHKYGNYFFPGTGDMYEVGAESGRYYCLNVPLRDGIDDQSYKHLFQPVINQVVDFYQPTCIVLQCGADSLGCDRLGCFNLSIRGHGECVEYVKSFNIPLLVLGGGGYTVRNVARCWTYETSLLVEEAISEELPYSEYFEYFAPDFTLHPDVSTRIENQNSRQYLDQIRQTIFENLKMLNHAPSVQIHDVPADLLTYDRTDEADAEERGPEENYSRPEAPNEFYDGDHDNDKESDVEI
DAGLB inhibitor = diacylglycerol lipase beta (human) inhibition; HEK293T DAGLB membrane lysate, EnzChek fluorogenic substrate; inhibition, % at 5.17 µM; actives 0.059% (n = 340,000); AID 504411; in the data active = inhibition above about 34%
Of the large screens only hits and unclear results are named; the others gave an inactive call; ! = a repeat was not active.

Cc1cc(Cl)ccc1C(O)c1ncc(-c2ccc(F)cc2)[nH]1 (stereo unspecified)	none (no result: LANA-H2B inh, HDAC3 inh, DAGLB inhibitor)
CCCc1cc(=O)n2[nH]c(C)c(-c3ccccc3)c2n1	none
O=C(CCN1C(=O)/C(=C\c2ccccc2)SC1=S)N1CCCCC1	none
CCN1CCS/C1=C/C=C/C1=[N+](CC)CCS1	HDAC3 inh 36
Clc1ccc(C(c2ccccc2Cl)C(Cl)Cl)cc1 (stereo unspecified)	none
COc1ccc(C(=O)NC(=S)Nc2cccc3ncccc23)cc1[N+](=O)[O-]	none
CC(C)Oc1ccc(S(=O)(=O)N2CCOCC2)cc1NC(=O)CC1OC(=O)c2ccccc21 (stereo unspecified)	LANA-H2B inh 16
Cc1ccc(S(=O)(=O)/N=C2/C=C(Sc3ncn[nH]3)C(=O)c3ccccc32)c(C)c1	HDAC3 inh 38 (no result: hiPSC survival, DAGLB inhibitor)
COc1cccc(NS(=O)(=O)c2c(C)cc(C)cc2C)c1	LANA-H2B inh 18.7
CCCCn1c(N)c(N(CC(C)C)C(=O)Cc2ccc(S(=O)(=O)N3CCOCC3)s2)c(=O)[nH]c1=O	none (no result: LANA-H2B inh, HDAC3 inh)
COc1ccccc1N1C(=O)CC(Sc2nccc(C)n2)C1=O (stereo unspecified)	none
CCCn1nc(NC(=O)c2ccncc2)c2cc3ccccc3nc21	none
Cc1cc(C)c(OCC(=O)Nc2nnc(-c3ccco3)o2)c(C)c1	none
COc1ccc(N2CCN(C(=O)C3CCCN(S(=O)(=O)c4ccc(C)cc4)C3)CC2)cc1 (stereo unspecified)	LANA-H2B inh 26
O=C(NCC(=O)N1CCN(c2ncccn2)CC1)c1cccs1	none
COc1ccc(OCC(=O)N(Cc2ccco2)C2CCS(=O)(=O)C2)cc1 (stereo unspecified)	none (no result: DAGLB inhibitor)
COc1ccc2c(c1OC)C(=O)N(c1ccc(C)cc1)C2=O	LANA-H2B inh 16
CCOc1ccc(S(=O)(=O)N2CCOCC2)cc1NC(=O)CSCc1c(C)noc1C	none
Cc1ccc(NC2=C/C(=N/S(=O)(=O)c3cccs3)c3ccccc3C2=O)cc1	none
O=C(Nc1ccccc1-c1ccccc1)c1ccccc1	none
O=c1ccc2cc3c([nH]c4ccc(Br)cc43)oc-2c1O	HDAC3 inh 38, DAGLB inhibitor 43
CCOc1ccccc1OCCNC1CCCC1	LANA-H2B inh 145
O=C(COc1ccccc1Cl)Nc1ccccc1C(=O)N1CCCCC1	none
CCOC(=O)C1(Cc2cccc(OC)c2)CCN(Cc2cccn2-c2nccs2)CC1	none
CC1CCN(C(=O)c2[nH]cnc2C(=O)NCC(=O)OC(C)(C)C)CC1	hiPSC survival 26
CCOc1ccc(NC(=O)N(c2ccccc2)c2ccccc2)cc1	none
CC(C)Oc1cc(F)ccc1-c1cc(C(=O)NCCc2ccncc2)[nH]n1	none (no result: LANA-H2B inh, HDAC3 inh, DAGLB inhibitor)
O=C(CCN1C(=O)/C(=C/c2cccs2)SC1=S)N1CCCCC1	LANA-H2B inh 24.1
Cc1cccc(CC2CC(=O)N(c3ccc(C)cc3Br)C2=O)c1 (stereo unspecified)	LANA-H2B inh 25.6
CCOc1ccc(NC(=O)CN(C)C(=O)c2nc3nc(C)cc(C)n3n2)cc1OCC	LANA-H2B inh 35
Cc1c(N(C)C)c(=O)n(-c2ccccc2)n1C	LANA-H2B inh 42.3
Cc1ccc(C)c(OCCC(=O)NCCc2ccc(S(N)(=O)=O)cc2)c1	LANA-H2B inh 29
Oc1ccccc1N1CCN(C(=S)Nc2ccc(SC(F)F)cc2)CC1	LANA-H2B inh 23
O=C(COC(=O)Cc1c[nH]c2ccccc12)Nc1cccc2ccccc12	LANA-H2B inh 14
O=C(NCc1cccnc1)C1CCN(S(=O)(=O)c2cc(Cl)ccc2Cl)CC1	none
CCOC(=O)C1(Cc2ccccc2)CCN(Cc2cccn2-c2nccs2)CC1	LANA-H2B inh 14
O=C(Oc1ccc(N(Cc2cccs2)C2=NS(=O)(=O)c3ccccc32)cc1)c1ccccc1Cl	none
[O-][n+]1c2ccccc2cc2ccccc21	LANA-H2B inh 17.8
COc1ccc(CN(C(C)=O)c2cc(C)c([N+](=O)[O-])cc2OC)cc1OC	none (no result: LANA-H2B inh, HDAC3 inh)
Cc1cc(C)nc(SC2CC(=O)N(c3ccc(C)c(C)c3)C2=O)n1 (stereo unspecified)	LANA-H2B inh 16
O=C(C1CCCN(S(=O)(=O)c2cccc3cccnc23)C1)N1CCN(c2ccc(F)cc2)CC1 (stereo unspecified)	LANA-H2B inh 25
CCS(=O)(=O)c1ncc(Cl)c(C(=O)Nc2ccc(S(=O)(=O)N3CCCC(C)C3)cc2)n1 (stereo unspecified)	hiPSC survival 20
O=C1CCc2cc(OCCCCc3nnnn3C3CCCCC3)ccc2N1	LANA-H2B inh 33
Cc1ccc2c(c1)N(C(C)C(=O)NCc1ccccn1)C(=O)CO2 (stereo unspecified)	none
CC1CCC2(CC1)NC(=S)N(c1ccccc1)N2 (stereo unspecified)	LANA-H2B inh 17.5
COc1ccc(NC(C)=O)cc1S(=O)(=O)NCCc1ccccn1	LANA-H2B inh 30
CC(C)(C)OC(=O)CNC(=O)c1nc[nH]c1C(=O)N1CCN(C(=O)OC(C)(C)C)CC1	none
Cc1ccc(-n2nc(C)c3c(C)cc(=O)[nH]c32)cc1	hiPSC survival 22
CCCNC(=O)c1cc(Cl)c(NC(=O)C2=CSCCO2)cc1OC	none
Cc1ccc(NC(=S)N2CCCC(CO)C2)c(C)c1 (stereo unspecified)	LANA-H2B inh 30
Cn1c(N)c(C(c2ccccc2)c2c(N)n(C)c(=O)n(C)c2=O)c(=O)n(C)c1=O	LANA-H2B inh 29
CCOc1ccc(S(=O)(=O)N2CCOCC2)cc1NC(=O)CN1C(=O)NC2(CCCCC2)C1=O	LANA-H2B inh 24
O=C(CC(C(=O)O)P(=O)(c1ccccc1)c1ccccc1)c1ccccc1 (stereo unspecified)	none
O=C(Oc1ccc(N(Cc2cccs2)C2=NS(=O)(=O)c3ccccc32)cc1)c1ccco1	HDAC3 inh 58.1
Cc1ccc2nc3c(cc(C(=O)NCC4CCCO4)c(=N)n3CCCOC(C)C)c(=O)n2c1 (stereo unspecified)	LANA-H2B inh 18.1 (no result: HDAC3 inh)
CCOc1ccc(S(=O)(=O)NCC2(N3CCCCC3)CCCCC2)cc1	none (no result: LANA-H2B inh, HDAC3 inh)
CCOC(=O)c1c(NC(=O)C(NCCN(C)C)c2ccccc2)sc2c1CCCC2 (stereo unspecified)	none
COC(=O)c1ccccc1NC1=C/C(=N\S(=O)(=O)c2ccc(C(=O)O)cc2)c2ccccc2C1=O	none
CCc1ccc(C(c2ccc(CC)cc2)C(Cl)Cl)cc1	LANA-H2B inh 24
O=C(OCn1ncc(Br)c(Br)c1=O)c1ccccc1Cl	hiPSC survival 35
CC(=O)Nc1ccc(NC(=O)COC(=O)Cc2c[nH]c3ccccc23)cc1	none
Oc1cc2c(cc1O)C1c3ccc(O)c(O)c3OCC1(O)C2 (stereo unspecified)	none
CCOc1ccc(C2C3=C(CCCC3=O)Nc3nc(C(F)(F)F)nn32)cc1OC (stereo unspecified)	none
Cc1nonc1OCCN1CCN(c2ccccc2[N+](=O)[O-])CC1	LANA-H2B inh 23.2
Cc1ccc2c(c1)N(C(C)C(=O)NCc1cccs1)C(=O)CO2 (stereo unspecified)	LANA-H2B inh 19.6
Cn1c(SCC(=O)Nc2ccc(C(N)=O)cc2)nnc1-c1cccs1	LANA-H2B inh 15.5
